PubChem BioAssay (NCATS)
Results filed as inconclusive are left out. Activity calls are given as the source filed them. Calls follow the shape of the dose curve; as a rule, active = well fitted cell-killing curve with a large enough effect; inconclusive = small, poorly fitted or top-dose-only effect, or effect the other way; inactive = no such curve, though single readings can be large or run the other way.

Assay: Quantitative High-Throughput drug screen in 47 multiple myeloma cell lines against the NCATS MIPE library collection: KMS21BM_JCRB cell viability assay (AID 1918974)
Conditions: ATP luminescence, 48 h; series mostly up to 45.8 µM; viability: at the top concentration
Method in brief: (§1)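 Steps: seed 500 cells per well; pin-transfer MIPE 4.0 library; incubate 48 h at 37C, 5% CO2, humidified; add CellTiter-Glo, 5 min room temperature; read luminescence.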
Potency is read from the fitted curve at half-maximal effect.

SMILES	Potency	viability
CNC(=O)N1N=C(c2ccc(N)cc2)c2cc3c(cc2CC1C)OCO3 (stereo not drawn)	1480 nM (active)	
CN(C)CCc1ccc(O)cc1		167% (inactive)
C=C(C)[C@H]1Cc2c(ccc3c2O[C@@H]2COc4cc(OC)c(OC)cc4[C@@H]2C3=O)O1	209 nM (active)	
Cn1cc(C2=C(c3cn(C4CCN(Cc5ccccn5)CC4)c4ccccc34)C(=O)NC2=O)c2ccccc21	166 nM (active)	
COC1(CS(=O)c2ccccc2)CCN(CCc2c[nH]c3ccc(F)cc23)CC1 (stereo not drawn)		138% (inactive)
O=P1(NCCCl)OCCCN1CCCl (stereo not drawn)	7430 nM (active)	
O=c1[nH]c2ccccc2n1CCCN1CCC(n2c(=O)[nH]c3cc(Cl)ccc32)CC1	118 nM (active)	

Assay: Quantitative High-Throughput drug screen in 47 multiple myeloma cell lines against the NCATS MIPE library collection: KMS26_JCRB cell viability assay (AID 1918975); also: nearly all actives have a fitted effect of over 45% in size;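 as to viability (% of DMSO): 100% = DMSO-treated wells and 0% = wells with media only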
Conditions: KMS26 myeloma cells viability, CellTiter-Glo ATP, 48 h; series mostly up to 45.8 µM; viability (% of DMSO): at the top concentration
Method in brief: as §1

SMILES	Potency	viability (% of DMSO)
CNC(=O)N1N=C(c2ccc(N)cc2)c2cc3c(cc2CC1C)OCO3 (stereo not drawn)	3320 nM (active)	
CN(C)CCc1ccc(O)cc1		143% (inactive)
C[C@@H]1O[C@@H](O[C@H]2C[C@@H](O)[C@]3(CO)[C@H]4[C@H](O)C[C@]5(C)[C@@H](C6=CC(=O)OC6)CC[C@]5(O)[C@@H]4CC[C@]3(O)C2)[C@H](O)[C@H](O)[C@H]1O	105 nM (active)	
Cc1cccc(C)c1NC(=O)CN1CCCC1=O		123% (inactive)
CC1=C2C[C@@H]3[C@@H](CC=C4C[C@@H](O)CC[C@@]43C)[C@@H]2CC[C@]12O[C@H]1C[C@H](C)CN[C@H]1[C@H]2C		121% (inactive)
COc1ccc(C(CN(C)C)C2(O)CCCCC2)cc1 (stereo not drawn)		114% (inactive)
C[C@@H]1[C@@H](CC(C[C@H]2O[C@@H]3O[C@]4(C)CC[C@@H]5[C@H](C)CC[C@@H]([C@H]2C)[C@@]35OO4)C[S+](=O)([O-])c2ccc(COC(=O)N(C)C)cc2)O[C@@H]2O[C@]3(C)CC[C@H]4[C@H](C)CC[C@@H]1[C@@]24OO3 (stereo partly drawn)	296 nM (active)	
CCCC(C)(COC(N)=O)COC(=O)NC(C)C (stereo not drawn)		147% (inactive)
Cc1cc(SCc2sc(-c3ccc(C(F)(F)F)c(F)c3)nc2C)ccc1OCC(=O)O	4690 nM (active)	
Fc1ccc(C(OCCN2CCN(CCCc3ccccc3)CC2)c2ccc(F)cc2)cc1	16600 nM (active)	
O=C(O)C(=O)c1cn(Cc2ccccc2)c2ccc(-c3ccc(OC(F)(F)F)cc3)cc12		133% (inactive)
O=C1CC[C@@]2(O)[C@H]3Cc4ccc(O)c5c4[C@@]2(CCN3CC2CC2)[C@H]1O5		128% (inactive)
Cn1cc(C2=C(c3cn(C4CCN(Cc5ccccn5)CC4)c4ccccc34)C(=O)NC2=O)c2ccccc21	16600 nM (active)	
Cn1c(CCCC(=O)O)nc2cc(N(CCCl)CCCl)ccc21	5900 nM (active)	
N[C@@H](Cc1ccc(N(CCCl)CCCl)cc1)C(=O)O	23500 nM (active)	
CC(C)CC(N(C)C)C1(c2ccc(Cl)cc2)CCC1 (stereo not drawn)		111% (inactive)
Cc1sc2c(c1C)C(c1ccc(Cl)cc1)=N[C@@H](CC(=O)OC(C)(C)C)c1nnc(C)n1-2	526 nM (active)	
CN(C)CCN(C)CCc1ccc(Cl)c(Cl)c1		145% (inactive)
C#CCN(C)[C@H](C)Cc1ccccc1		125% (inactive)
COC[C@H]1OC(=O)c2coc3c2[C@@]1(C)C1=C(C3=O)C2CCC(=O)[C@@]2(C)C[C@H]1OC(C)=O (stereo partly drawn)	1180 nM (active)	
COC1(CS(=O)c2ccccc2)CCN(CCc2c[nH]c3ccc(F)cc23)CC1 (stereo not drawn)		120% (inactive)
O=P1(NCCCl)OCCCN1CCCl (stereo not drawn)		124% (inactive)
CC(O)(CS(=O)(=O)c1ccc(F)cc1)C(=O)Nc1ccc(C#N)c(C(F)(F)F)c1 (stereo not drawn)	1180 nM (active)	
CNC(=O)c1ccc(N2C(=S)N(c3ccc(C#N)c(C(F)(F)F)c3)C(=O)C23CCC3)cc1F	18700 nM (active)	
CN1CCN(C(=O)O[C@H]2c3nccnc3C(=O)N2c2ccc(Cl)cn2)CC1		124% (inactive)
C[C@@H]1[C@@H](C(=O)C[C@H]2O[C@@H]3O[C@]4(C)CC[C@@H]5[C@H](C)CC[C@@H]([C@H]2C)[C@@]35OO4)O[C@@H]2O[C@]3(C)CC[C@H]4[C@H](C)CC[C@@H]1[C@@]24OO3	590 nM (active)	
